From PubChem BioAssay AID818 (SRMLSC, 2007) come the findings set out here.

The whole screen tested about 140,000 compounds, of which about 2,100 (1.5%) were called active. This is one part of a sample in which actives are shown more often than they occur. Unmarked numbers belong to inactive results.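 The calls were made as follows: active = viability at or under a set limit, the compound median less 4 SD (cut at about 6% in these data); inactive = the rest.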

The assay in a line: primary screen for growth suppressors in beta-catenin knockout HCT116 cells (colon tumor, human) (AID 818).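 Also: 0% = Hyamine 1622 control at 20 µM and 100% = untreated cell control.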 As to conditions: CellTiter-Glo, 60 h, at 10 µM, stronger effect = lower value. In general terms: ATP-based viability assays read luminescence as a measure of living cells.
As for `CCCN1C(=O)C(Cc2nc3ccccc3c(=O)n2-c2ccccc2)c2cc(C)ccc21` (stereo unspecified), the viability is 74.7%.

For the compound `Cc1cccc(N2CCN(C(=O)c3ccccc3NC(=O)C3CCCCC3C(=O)O)CC2)c1` (stereo unspecified), the viability was 93.7%.

In the case of `CN(C)S(=O)(=O)c1cccc(C(=O)Nc2cccnc2)c1`, the viability was 97.9%.

`CC(=O)OC(C)C[N+](C)(C)C` (stereo unspecified): the viability was 102%.

`CCOC(=O)c1cnc(-n2nc(C)cc2C)nc1-n1nc(C)cc1C`: the viability is 103%.

In the case of `O=C(/C=C/c1ccc(Cl)cc1Cl)NCc1ccco1`, the viability was 102%.

As to `Cc1ccc(Sc2ccncc2S(N)(=O)=O)cc1`, the viability is 87.3%.

On to `Cc1[nH]n(-c2cccc(Cl)c2)c(=O)c1/C=N/n1c(C)nc2ccccc2c1=O`, for which the viability is 85.9%.

For the compound `CCCCCC(=O)Nc1ccc(S(=O)(=O)Nc2ccc(Cl)nn2)cc1`, the viability is 102%.

Regarding `Oc1c(CN2CCN(c3ccc(F)cc3)CC2)cc(Cl)c2cccnc12`, the viability is 3.91% (active).

As to `CCOC(=O)c1c(NC(=O)C2(C)Cc3ccccc3C(=O)O2)sc2c1CCCC2` (stereo unspecified), the viability was 79.4%.

In the case of `CC(C)(C)c1ccc(C(=O)CSc2ncn[nH]2)cc1`, the viability was 94.5%.

In the case of `Oc1c(Cl)cc(Cl)c(Cl)c1Cc1c(O)c(Cl)cc(Cl)c1Cl`, the viability is 4.83% (active).

In the case of `COC(C(=O)NCc1ccccc1C)c1ccccc1` (stereo unspecified), the viability is 90%.

In the case of `S=c1[nH]nc(-c2cccnc2)n1/N=C/C(Cl)=C\c1ccccc1`, the viability is 10.2%.

As for `COc1ccc(/C=C/C(=O)c2cc(Br)ccc(=O)c2O)cc1`, the viability is 11.3%.

On to `CCN(C(=O)COc1cccnc1[N+](=O)[O-])C1CCS(=O)(=O)C1` (stereo unspecified), for which the viability is 85.6%.

As for `C/C(=N/NC(=O)CSc1ccccn1)c1ccc([N+](=O)[O-])cc1`, the viability is 94.1%.

On to `O=C(CSC(=S)N1CCOCC1)c1ccccc1`, for which the viability was 98.3%.

As for `FC(F)(F)c1cccc(NC(=S)Nc2cccc(Cl)c2)c1`, the viability was 5.77% (active).

`CC(C)OCCCNc1ncnc2c1[nH]c1ccc(F)cc12`: the viability is 9.7%.

On to `Cc1nc2c(C(=O)NCc3cccs3)cnn2c(C)c1Cc1ccc(F)cc1`, for which the viability was 83.5%.

As to `CCN1CCN(C(c2cccnc2)c2cc(Cl)c3cccnc3c2O)CC1` (stereo unspecified), the viability was 45.3%.

Consider `CSc1nc(-c2ccccc2)nc(C(Cl)Cl)n1`, for which the viability is 3.63% (active).

`COc1ccc(-n2c(C)nc3c(cnn3-c3ccccc3)c2=O)cc1`: the viability was 29.9%.

In the case of `CCNS(=O)(=O)c1ccc(NC(=O)c2cncc(Br)c2)cc1`, the viability is 97.6%.

As to `COc1cc2c(cc1O)[C@H](Cc1ccc(Oc3cc(C[C@@H]4NCCc5cc(OC)c(O)cc54)ccc3O)cc1)NCC2`, the viability is 55%.

`CC(=O)Nc1cccc(/C(C)=N/NC(=O)c2c(-c3ccccc3Cl)noc2C)c1`: the viability is 54.6%.

`C/C(=N\NC(=O)Cc1ccc(Cl)cc1)c1ccccn1`: the viability is 4.96% (active).

With `O=C(Nc1c2c(nc3ccccc13)CCCC2)c1ccccc1Br`, the viability was 83.6%.

Regarding `CCCCC(=O)NCc1ccc(F)cc1`, the viability is 93.4%.

In the case of `O=C(Cn1c(-c2ccccn2)nc2ccccc21)NCCN1CCOCC1`, the viability is 98.8%.

In the case of `O=C(Nc1ccccc1)/C(=C/c1ccc([N+](=O)[O-])cc1)NC(=O)c1ccccc1`, the viability was 87.1%.

For `Fc1ccc2[nH]c3c(N4CCSCC4)ncnc3c2c1`, the viability was 5.04% (active).

With `O=C(NCCCO)/C(=C\C=C\c1ccccc1)NC(=O)c1ccccc1Cl`, the viability was 94%.

As to `C/C(=N\Nc1ccc([N+](=O)[O-])cc1)c1ccc(-n2nncc2C(C)(C)C)cc1`, the viability was 97.1%.

Turning to `Cc1cc(C)c2nc3nc(C)cc(C)c3c(N)c2c1`, the viability is 1.48% (active).

For `CCSc1nc(C)nc2c1oc1ccccc12`, the viability was 95.4%.

With `CN(C)S(=O)(=O)c1ccc(N2CCCC2=O)c([N+](=O)[O-])c1`, the viability was 83%.

Regarding `C[C@@H](O)c1nc2ccccc2n1N`, the viability is 96%.

Turning to `O=C(O)c1cccc(S(=O)(=O)Nc2ccc(O)cc2Sc2nc3ccccc3s2)c1`, the viability was 91.9%.

For `Cc1cccc(NC(=O)Cn2c(=O)n(Cc3ccccc3)c(=O)c3c(C)c(C)sc32)c1`, the viability is 77%.

Turning to `FC(F)Oc1ccccc1NC(=S)Nc1cccc(Cl)c1Cl`, the viability was 94.2%.

As for `COc1ccc2c(-c3ccccc3)cc(SCC(=O)N(C)C3CCS(=O)(=O)C3)nc2c1` (stereo unspecified), the viability is 81.2%.

As for `O=C1/C(=C\c2cccnc2)CN(Cc2ccccc2)C/C1=C\c1cccnc1`, the viability was 5.51% (active).

For `Cc1c(/C=N/N2C(=O)C3C4C=CC(C4)C3C2=O)c2ccccc2n1C` (stereo unspecified), the viability is 90.7%.

For `Cc1ccc(NC(=O)CN(C)Cc2ccc(F)cc2)c([N+](=O)[O-])c1`, the viability is 91.3%.

`CC(NC(=O)C(=O)NN=C1CCC(C(C)(C)C)CC1)c1ccccc1` (stereo unspecified): the viability is 98.5%.

`Cc1ccc(-c2nc3c(cnn3-c3ccccc3)c(=O)o2)cc1`: the viability was 95.4%.

With `O=C(/C=C\c1ccc2c(c1)OCO2)NC1(C(=O)Nc2ccc3c(c2)OCCO3)CCCCC1`, the viability is 102%.

Consider `CC(C)(C)c1ccc(C(=O)NCCn2c(N)c(C#N)c3nc4ccccc4nc32)cc1`, for which the viability is 66.5%.

`CCCCCC(=O)Nc1ccc(C(=O)N/N=C/c2ccc([N+](=O)[O-])cc2)cc1`: the viability was 4.26% (active).

For the compound `CCOc1ccc(NC(=O)CCC(=O)N/N=C/c2ccc([N+](=O)[O-])s2)cc1`, the viability is 5.45% (active).

Take `CC(C)CCNC(=O)c1cccnc1Sc1ccccc1`: the viability was 96.4%.

As to `Brc1ccc(-c2csc(N/N=C/c3ccc4c(c3)OCO4)n2)cc1`, the viability is 84.8%.

Take `CCc1ccc(NC(=O)C(C)OC(=O)/C=C/c2cccc([N+](=O)[O-])c2)cc1` (stereo unspecified): the viability is 90.3%.

With `CCC(C)C(=O)Nc1cc([N+](=O)[O-])ccc1Cl` (stereo unspecified), the viability was 96.4%.

In the case of `CC(=O)NC(C)c1nc2ccccc2n1Cc1ccccc1F` (stereo unspecified), the viability is 102%.

With `Cc1ccc(/C=N/NC(=O)C2=NNC(c3ccccc3)(c3ccccc3)C2)c(O)c1`, the viability is 4.68% (active).

Take `CCN1CCCC1CNc1ncnc2c1[nH]c1ccc(F)cc12` (stereo unspecified): the viability was 82.2%.

For `COc1ccccc1N1CCN(Cc2nnnn2CCc2ccccc2)CC1`, the viability is 82.5%.

On to `CC(C)[C@H](NC(=O)c1ccc(F)cc1)C(=O)OCC(=O)NC(=O)c1cccn1C`, for which the viability was 93.5%.

For the compound `COc1ccccc1N1CCN(C(=O)C(=O)N/N=C/c2ccccc2F)CC1`, the viability was 104%.

Consider `COc1ccc2nc(Nc3nc4ccc(NC(C)=O)cc4s3)sc2c1`, for which the viability was 2.25% (active).

In the case of `Cc1csc(NC(=O)CN2CCCCCC2)n1`, the viability is 93.4%.

Consider `CC(=O)Nc1ccc(NC(=S)NC(=O)c2ccc([N+](=O)[O-])c(C)c2)cc1`, for which the viability is 93.3%.

Regarding `COc1cc(Cl)c(C)cc1NC(=O)COC(=O)c1cc(SC)ccc1Cl`, the viability is 79.6%.

As to `COc1ccc(C(=O)OCC(=O)NC(=O)CCSc2ccccc2)cc1`, the viability is 97.4%.

Take `O=C(NCCOCc1ccc(Cl)cc1)c1ncn[nH]1`: the viability was 93%.

On to `O=C(/C=C/Sc1ncn[nH]1)c1ccc(Cl)cc1`, for which the viability is 4.54% (active).

On to `COC(C(=O)Nc1ccc(C(C)=O)cc1)c1ccccc1` (stereo unspecified), for which the viability is 85.5%.

`Cc1cc(Br)ccc1SCC(=O)OCC(=O)NCc1ccc2c(c1)OCO2`: the viability is 85.9%.

Turning to `COc1cccc(-n2c(SCC(=O)c3c[nH]c4ccccc34)nc3ccccc3c2=O)c1`, the viability is 73.3%.

Turning to `O=C(NNc1ccccc1Cl)C(O)(c1cccc(C(F)(F)F)c1)c1cccc(C(F)(F)F)c1`, the viability is 3.21% (active).

Regarding `O=C(O)c1ccccc1-c1ccccc1C(=O)Nc1cccc2ccccc12`, the viability is 90.2%.

Take `COc1ccc(NC(=S)N2CCCC(CO)C2)c(OC)c1` (stereo unspecified): the viability is 100%.

Take `Cc1noc(COc2ccccc2OCC(O)CNC(C)(C)C)n1` (stereo unspecified): the viability is 98.6%.

Consider `COc1ccccc1N1CCN(C(=O)CN(Cc2ccc(Cl)cc2)S(C)(=O)=O)CC1`, for which the viability was 68.4%.

In the case of `O=C(CN1CCN(c2ccc(O)cc2)CC1)NC1CCCc2ccccc21` (stereo unspecified), the viability is 74%.

In the case of `COc1cccc(CNCCc2c[nH]c3ccccc23)c1OCc1ccccc1F`, the viability was 0.88% (active).

Regarding `COc1cccc(/C=N\NC(=O)C2=NNC(=O)C2C)c1O` (stereo unspecified), the viability was 45.9%.

Consider `CCNc1nc(NC(C)C)nc(N2CC(=O)N(CC(=O)OCC)C2=N)n1`, for which the viability is 94.3%.

For `COc1ccc(CC(=O)Nc2ccc(-c3nnc(-c4ccc(C)cc4)o3)cc2)cc1`, the viability was 5.04% (active).

On to `N#CC1=C(N)Oc2c(sc3ccccc23)C1c1ccco1` (stereo unspecified), for which the viability is 3.24% (active).

With `Cc1cc(C)cc(OCC(=O)Nc2nc3ccc([N+](=O)[O-])cc3s2)c1`, the viability is 109%.

Consider `O=C(NC(Nc1nc2ccc([N+](=O)[O-])cc2s1)(C(F)(F)F)C(F)(F)F)c1ccccc1`, for which the viability is 1.34% (active).

As for `Cc1ccnc(NS(=O)(=O)c2ccc(NC(=O)c3ccc(S(=O)(=O)N4CCOCC4)cc3)cc2)n1`, the viability was 97%.

With `CCOc1ccc2nc(NC(=O)c3cc([N+](=O)[O-])ccc3N3CCOCC3)sc2c1`, the viability is 39.5%.

Turning to `COc1ccc2nc(Nc3nc4cc5c(cc4s3)OCCO5)sc2c1`, the viability is 90.5%.

On to `COc1ccc(C(C(=O)NC2CCCCC2)N(C(=O)Cc2c[nH]c3ccccc23)c2ccccc2)cc1OC` (stereo unspecified), for which the viability is 63.4%.

Consider `COc1ccc(/C(C)=N/NC(=O)CCC(=O)Nc2ccc(Cl)cc2Cl)c(OC)c1`, for which the viability was 91.2%.

On to `Cc1nc(-c2ccccc2)sc1C(=O)/C=C/c1ccccc1`, for which the viability was 4.4% (active).

Consider `COC(=O)Cn1c(=NC(=O)c2cc(OC)c(OC)c(OC)c2)sc2cc(OC)ccc21`, for which the viability is 81.5%.

Consider `CCCC1OC23CCCCC2C(C#N)(C#N)C1(C#N)C(=N)O3` (stereo unspecified), for which the viability is 85.5%.

As to `CCc1cccc(C)c1NC(=O)COC(=O)Cc1ccsc1`, the viability was 80.8%.

For `CC1=C(C)CC(C(=O)NNC(=O)c2ccccc2O)C(C(=O)O)C1` (stereo unspecified), the viability was 5.74% (active).

A word on the viability: it is a read-out of living cells in per cent, often relative to untreated cells.
